Measured values as given in PubChem BioAssay AID1347426 (Functional Genomics Laboratory (NCATS/FGL), 2020).
Screen size: about 31,000 sequences; about 1,400 (4.5%) were called active.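 The calls were made as follows: active = median seed-adjusted z-score above 1 or below -1; inactive = the rest.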 This excerpt belongs to a sample that is enriched for actives.

Assay: Novel Modifiers of Survival Motor Neuron (SMN) Protein: Gene Identification via Genome-wide siRNA Screen;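 also: luminescence tracks full-length SMN protein made from the SMN2 reporter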
Conditions: HEK293T SMN2-luciferase reporter, siRNA knockdown, 72 h; actives lie on both sides
Summary of the method: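 HEK293T cells stably expressing an SMN2 splicing/cDNA-luciferase reporter were reverse-transfected with a druggable-genome siRNA library and read by luminescence at 72 hours; hits defined by MAD score above 1.0 or below -1.0.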

Sequence | median seed-adjusted z-score
GCUCUUAUGCGACAGUUUATT against PFTK2 | -1.16 (active)
GAGUGUUCAGCAAACCGUATT against MED20 | -1.66 (active)
CCGCUGCAACAACCAGAAATT against LRP3 | -1.05 (active)
GGAUUCAACUUUACAAGAATT against BTD | -0.165 (inactive)
GAAAUAAGGUUUUUGCAAATT against CCL25 | 0.0698 (inactive)
GGAGGAAACUUCAACUUGUTT against PHF20L1 | 0 (inactive)
GGACAAUAGACUUUAGAGATT against NCALD | 0 (inactive)
GGUUCAAUGGAAAAGGGAATT against DLX6 | 0.0275 (inactive)
GGUGCGGCCCUAUUACUUUTT against RPUSD2 | -0.215 (inactive)
CAUCAUCUAUGUAAGCCUATT against PRKD1 | -0.323 (inactive)
GGCGAAGUGUCCGACAGAATT against ZNF747 | 0.379 (inactive)
GCUUCGAGGAGGGCAAGAATT against PRSS27 | 1.03 (active)
GGUAUGGAUUUAACAGUCATT against DHODH | -0.422 (inactive)
GUUCAUAUGUGACAUCUUUTT against ZFP36L1 | -0.933 (inactive)
GGUUGACUCAGAUACUACATT against CENPE | 0.298 (inactive)
CCAGCUUAGUUCAAUAUGATT against GABRA4 | 0.549 (inactive)
GCGACUACCUGUUUCAACATT against PELO | 0.394 (inactive)
CUCUAACCGUGGUUCCAGATT against SUPT16H | 1.2 (active)
CCACUAAAGGAUCAACGUATT against PHKB | -0.142 (inactive)
GGAAGCUCCUUGUCAAGAUTT against MECP2 | -0.332 (inactive)
GAGUUAGGGAAAAAGCGUATT against ANK3 | 0.0252 (inactive)
GGAGAUACCAGGAACCCAATT against SLC7A13 | 0.121 (inactive)
CAGCCAUGAUAAUAAAGCUTT against RARRES2 | -0.125 (inactive)

Sequence | median seed-adjusted z-score
AGAUCAAGUUUGCCCUAAATT against HDGF2 | 0 (inactive)
CAUGUAAACUUGCUGUUUUTT against CKS1B | 0.00314 (inactive)
CAACGACAGAACUAACAGATT against SENP6 | -1.03 (active)
CGCUGACCCUGGAGAUGUATT against CALY | 0.216 (inactive)
GGAAAAAUCUAAGAAGCAATT against ZC3H11A | -0.137 (inactive)
GAGUUACAGCUGAUCAAAATT against VPS26A | -1.55 (active)
GGAGACAAGCACAAGCUGATT against S100B | 0.862 (inactive)
GAUUAUUGAGCAUAAGAUUTT against ZNF277 | -0.0374 (inactive)
GGACCUAUUCGUCAAAUCATT against SF3B14 | -1.26 (active)
GAACUUUUGGGACCAAAUATT against NME5 | 0.393 (inactive)
GGAGAGACUUUUUACAACUTT against CACNG6 | -0.0499 (inactive)
AGCAUGUGGUAGACGAGAATT against RGS19 | 0.295 (inactive)
GCGUAGUUAUAGAAGUAGATT against RBMX2 | -0.585 (inactive)
GCACACUUGAGUUUGUGUATT against HES6 | 0.71 (inactive)
GCAUCACCUUCUUUCGGAUTT against UNC13A | -2.1 (active)
GCACUCUUCUCAUUCACGATT against ATP1B3 | -0.225 (inactive)
CGUGGAAGGUGAGUAAUAATT against ZBTB40 | 0.187 (inactive)
UCUACGCAGUGGUCACCAATT against BLK | -0.274 (inactive)
AGUCCUCUAUCAACCUCUUTT against RXFP3 | -0.0651 (inactive)
GGUGGAGACAUUUACAUCUTT against CREB3L1 | 0.708 (inactive)
GCACCUUCCGCGUCAUGUUTT against BTBD2 | 0.0303 (inactive)
UGCACGAUCUUCUACCCAATT against TKTL1 | -0.495 (inactive)
GAACCAGAUGAGACAUUCATT against SPSB1 | -0.378 (inactive)

Sequence | median seed-adjusted z-score
CAACGAUGGUGUACUACAATT against ABCC9 | 0.376 (inactive)
GGUUCUAACUUCGAAAAAUTT against DNAJC8 | -1.62 (active)
CGGUGAAGGUGCUAAAGGATT against RAD23A | -1.13 (active)
GAUGUUCCCUAUAUGCAAATT against CLDN10 | 0.0399 (inactive)
CGUGUCAAAUAUUGGAUUATT against KLB | 0.221 (inactive)
GAAGGGUUAUCGUCGGGAATT against SLC6A6 | 0.0448 (inactive)
GGAUCUGACAGACAAUGAUTT against ABCC3 | -0.549 (inactive)
GGUACAUCAUGAUAGAACATT against ABCD2 | -0.102 (inactive)
CCAGAAAACUUGCGAAACATT against RFX4 | -0.0226 (inactive)
CCACUGGGCUAAUUCUACATT against ALPPL2 | 0.331 (inactive)
CCCUACAUAGGAAACCUGUTT against PKD1L2 | -1.17 (active)
GGAAUACAGUGACGACAAATT against ING5 | -0.193 (inactive)
CAUUAGAUCUGUGAUUAGATT against MCOLN3 | -0.09 (inactive)
GGAUCUCAUGCACAUCUCATT against PLA2G6 | -0.123 (inactive)
GCCUUUGGUUCGCAAGUUUTT against DYRK2 | 0 (inactive)
GAAUGAAGGUUUAUAUUGATT against EPHB3 | -0.407 (inactive)
CCAUCGUCAACAUACGGAATT against TRIT1 | 0.794 (inactive)
CGAGGAGCUGAAUUCCCAATT against SLC9A3R1 | -0.418 (inactive)
GGGCUACAAACUGAACAAATT against LOC81691 | -0.285 (inactive)
CGUCUAUACUUACAAGCUUTT against SF3B3 | -2.53 (active)
GAAUGAAUUCUCUACUCUATT against ERBB3 | -0.561 (inactive)
CGGCAAUCCUUACGGCUAATT against DSG4 | -0.0211 (inactive)
GGAUAAUGAUGACGGGAGATT against SYT9 | 0.0419 (inactive)
